# Experimental data from the supplement of paper PMC8728848.
# Only a selection was taken, and the strongest signals are over-represented in it overall.
# B1: TAL6-6LysM (Trichoderma atroviride) (protein)
# chain: AASKLGVPQPAQRDQVNCQLYAVQPNDNCIDISSKNNITYAQLLSWNPSLSSTCSNLASLNSSSICVSNPKGTFSISSNTVGATDIATTTAPVPSPTLDQTTSRCAKYYQVSDGDDCSHLTAQFAITLKDFIFLNSEVWQNCTNLELGYYYCVEPVGYISTYPGYLPTATTKPFNQTSATSLPYDGDPWARFSSNSSVIPIANGTRVDCYSYVYVKNLTENLFADCWNMASMYEITREELVLWNPSLGNDGSSGSNLSGAEASQVASSIAIPTTAPSSITTNLYTYPCTVAANISYCVALVSSTGALPTNTAPPGPHASGEISNCTAWFAPEAYDTCKSILDIFEMSFANFYKMNPSVGPDCSGLAVGTNYCVSTYPNGEDPNDDWDGDDSIPSISPTGIITPTPTQSGMVSNCNKFYDVHSNDGCSAIASSQHVDLSSLYKWNPAIKTDCSGLQASVYVCIGILTTSMSTTSKLPTTTSKPSTTSKPPTGITTPTPTQSGMVKNCNKFYDVHSGDGCSAIASSQKVNLSSFYLWNPAVKTDCSGLQASVFVCIGTLTTSMSTTTSKLPTTTSKPSTTSKPPTGIITPTPTQNGMVKNCNKFYDVHSGDGCSAIASSQKVNLSSFYLWNPAVKTDCSGLQASVFVCVGTATTTTAAGITTPTPTQSGMVSGCNKFYDVHAGDGCSAIASSQKIALSSLYKWNPAVKTDCSGLQASVYICIGVGNAAAARVTGAAASFLEQKLISEEDLNSAVDHHHHHH
# Tests used:
# Assay in all cases: glycan array binding signal (z-score within array); higher = stronger binding
# Settings in all cases: glycan notation: IUPAC condensed, linker removed
# [1] = molecular target: GalNAc(a1-3)GalNAc(b1-3)Gal(a1-4)Gal(b1-4)GlcNAc
# Method in brief: (§1)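 The Consortium for Functional Glycomics database supplied 3228 glycan arrays, of which those lacking an available protein sequence were dropped. The binding signal, a within-array Z-score, was averaged across arrays of the same protein sequence and across linkers. Negative scores can be read as non-binding.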
# GalNAc(b1-3)GlcNAc = molecular target: GalNAc(b1-3)GlcNAc
# Method in brief: as §1
# GalNAc6S(b1-4)GlcNAc = molecular target: GalNAc6S(b1-4)GlcNAc
# Method in brief: as §1
# GlcA(b1-3)GlcNAc = molecular target: GlcA(b1-3)GlcNAc
# Method in brief: as §1
# [2] = molecular target: GlcNAc(b1-2)Man(a1-3)[GlcNAc(b1-2)Man(a1-6)]Man(b1-4)GlcNAc(b1-4)GlcNAc
# Method in brief: as §1
# [3] = molecular target: GlcNAc(b1-3)Gal(b1-4)GlcNAc(b1-3)Gal(b1-4)GlcNAc
# Method in brief: as §1
# [4] = molecular target: GlcNAc(b1-3)Gal(b1-4)GlcNAc(b1-3)Gal(b1-4)GlcNAc(b1-3)Gal(b1-4)GlcNAc(b1-3)Gal(b1-4)GlcNAc(b1-2)Man(a1-3)[GlcNAc(b1-3)Gal(b1-4)GlcNAc(b1-3)Gal(b1-4)GlcNAc(b1-3)Gal(b1-4)GlcNAc(b1-3)Gal(b1-4)GlcNAc(b1-2)Man(a1-6)]Man(b1-4)GlcNAc(b1-4)GlcNAc
# Method in brief: as §1
# Kdn(a2-6)Gal(b1-4)GlcNAc = molecular target: Kdn(a2-6)Gal(b1-4)GlcNAc
# Method in brief: as §1
# Man(a1-2)Man(a1-3)Man = molecular target: Man(a1-2)Man(a1-3)Man
# Method in brief: as §1
# [5] = molecular target: Man(a1-3)[Man(a1-6)]Man(a1-6)[Man(a1-2)Man(a1-3)]Man(b1-4)GlcNAc(b1-4)GlcNAc
# Method in brief: as §1
# [6] = molecular target: Neu5Ac(a2-3)Gal(b1-3)GalNAc(b1-3)Gal(a1-4)Gal(b1-4)Glc
# Method in brief: as §1
# [7] = molecular target: Neu5Ac(a2-3)Gal(b1-3)GlcNAc(b1-4)Gal(b1-4)Glc
# Method in brief: as §1
# [8] = molecular target: Neu5Ac(a2-3)Gal(b1-4)GlcNAc(b1-2)Man(a1-3)[Neu5Ac(a2-6)Gal(b1-4)GlcNAc(b1-2)Man(a1-6)]Man(b1-4)GlcNAc(b1-4)GlcNAc
# Method in brief: as §1
# [9] = molecular target: Neu5Ac(a2-3)Gal(b1-4)GlcNAc(b1-3)Gal(b1-3)GlcNAc
# Method in brief: as §1
# [10] = molecular target: Neu5Ac(a2-3)Gal(b1-4)GlcNAc(b1-3)Gal(b1-4)GlcNAc(b1-3)Gal(b1-4)GlcNAc
# Method in brief: as §1
# [11] = molecular target: Neu5Ac(a2-3)Gal(b1-4)[Fuc(a1-3)]GlcNAc(b1-3)Gal(b1-4)[Fuc(a1-3)]GlcNAc(b1-3)Gal(b1-4)[Fuc(a1-3)]GlcNAc
# Method in brief: as §1
# [12] = molecular target: Neu5Ac(a2-3)Gal6S(b1-4)GlcNAc
# Method in brief: as §1
# [13] = molecular target: Neu5Ac(a2-3)Gal6S(b1-4)[Fuc(a1-3)]GlcNAc
# Method in brief: as §1
# [14] = molecular target: Neu5Ac(a2-3)GalNAc(b1-4)GlcNAc
# Method in brief: as §1
# [15] = molecular target: Neu5Ac(a2-6)Gal(b1-4)GlcNAc(b1-2)Man(a1-3)[Neu5Ac(a2-3)Gal(b1-4)GlcNAc(b1-2)Man(a1-6)]Man(b1-4)GlcNAc(b1-4)GlcNAc
# Method in brief: as §1
# [16] = molecular target: Neu5Ac(a2-6)Gal(b1-4)GlcNAc(b1-2)Man(a1-3)[Neu5Ac(a2-6)Gal(b1-4)GlcNAc(b1-2)Man(a1-6)]Man(b1-4)GlcNAc(b1-4)GlcNAc
# Method in brief: as §1
# [17] = molecular target: Neu5Ac(a2-6)Gal(b1-4)GlcNAc(b1-3)Gal(b1-4)GlcNAc(b1-6)[Gal(b1-3)]GalNAc
# Method in brief: as §1
# [18] = molecular target: Neu5Ac(a2-6)Gal(b1-4)GlcNAc(b1-3)Gal(b1-4)[Fuc(a1-3)]GlcNAc(b1-3)Gal(b1-4)[Fuc(a1-3)]GlcNAc
# Method in brief: as §1
# [19] = molecular target: Neu5Ac(a2-6)Gal(b1-4)GlcNAc6S
# Method in brief: as §1
# [20] = molecular target: Neu5Ac(a2-8)Neu5Ac(a2-3)Gal(b1-3)GalNAc(b1-4)[Neu5Ac(a2-8)Neu5Ac(a2-3)]Gal(b1-4)Glc
# Method in brief: as §1
# [21] = molecular target: Neu5Ac(a2-8)Neu5Ac(a2-3)[GalNAc(b1-4)]Gal(b1-4)Glc
# Method in brief: as §1
# [22] = molecular target: Neu5Ac(a2-8)Neu5Ac(a2-8)Neu5Ac
# Method in brief: as §1
# Neu5Ac(b2-6)GalNAc = molecular target: Neu5Ac(b2-6)GalNAc
# Method in brief: as §1
# Neu5Gc(a2-3)Gal(b1-4)Glc = molecular target: Neu5Gc(a2-3)Gal(b1-4)Glc
# Method in brief: as §1
# [23] = molecular target: Neu5Gc(b2-6)Gal(b1-4)GlcNAc
# Method in brief: as §1
binder,measurement,setting,value
B1,glycan array binding signal (z-score),[1],-0.794
same,glycan array binding signal (z-score),GalNAc(b1-3)GlcNAc,-0.241
same,glycan array binding signal (z-score),GalNAc6S(b1-4)GlcNAc,0.157
same,glycan array binding signal (z-score),GlcA(b1-3)GlcNAc,1.11
same,glycan array binding signal (z-score),[2],0.42
same,glycan array binding signal (z-score),[3],0.291
same,glycan array binding signal (z-score),[4],-0.734
same,glycan array binding signal (z-score),Kdn(a2-6)Gal(b1-4)GlcNAc,2.71
same,glycan array binding signal (z-score),Man(a1-2)Man(a1-3)Man,-0.128
same,glycan array binding signal (z-score),[5],2.52
same,glycan array binding signal (z-score),[6],-0.741
same,glycan array binding signal (z-score),[7],0.273
same,glycan array binding signal (z-score),[8],-0.683
same,glycan array binding signal (z-score),[9],-0.147
same,glycan array binding signal (z-score),[10],1.76
same,glycan array binding signal (z-score),[11],0.058
same,glycan array binding signal (z-score),[12],0.428
same,glycan array binding signal (z-score),[13],-1.04
same,glycan array binding signal (z-score),[14],-0.545
same,glycan array binding signal (z-score),[15],-0.013
same,glycan array binding signal (z-score),[16],0.076
same,glycan array binding signal (z-score),[17],-0.387
same,glycan array binding signal (z-score),[18],2.13
same,glycan array binding signal (z-score),[19],0.283
same,glycan array binding signal (z-score),[20],0.052
same,glycan array binding signal (z-score),[21],2.17
same,glycan array binding signal (z-score),[22],-0.139
same,glycan array binding signal (z-score),Neu5Ac(b2-6)GalNAc,-0.369
same,glycan array binding signal (z-score),Neu5Gc(a2-3)Gal(b1-4)Glc,-1.25
same,glycan array binding signal (z-score),[23],0.217
